The target in test [1] is T1, CDK9/cyclin T1 (Homo sapiens) (UniProt O60563+P50750). As to conditions: at 1 µM.
The target in test [2] is T1, CDK9/cyclin T1 (Homo sapiens). As to conditions: at 10 µM.
For test [3], the target named is T2, Serine/threonine-protein kinase Chk1 (Homo sapiens) (UniProt O14757).
T2 sequence (whole entry): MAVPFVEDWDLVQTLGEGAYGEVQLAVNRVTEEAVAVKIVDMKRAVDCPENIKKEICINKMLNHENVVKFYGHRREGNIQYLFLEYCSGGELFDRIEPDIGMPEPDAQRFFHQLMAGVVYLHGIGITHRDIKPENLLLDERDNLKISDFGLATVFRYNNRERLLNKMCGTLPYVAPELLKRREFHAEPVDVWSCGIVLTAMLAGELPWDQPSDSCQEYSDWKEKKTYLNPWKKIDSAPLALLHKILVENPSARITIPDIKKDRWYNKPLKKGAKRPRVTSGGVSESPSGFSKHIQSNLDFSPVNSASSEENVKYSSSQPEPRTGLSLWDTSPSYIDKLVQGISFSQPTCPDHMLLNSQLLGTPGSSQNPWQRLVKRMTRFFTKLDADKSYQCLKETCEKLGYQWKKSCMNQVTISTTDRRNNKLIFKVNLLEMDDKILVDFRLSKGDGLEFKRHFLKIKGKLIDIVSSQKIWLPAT
As to conditions: at 1 µM.

The target of test [4] is T2, Serine/threonine-protein kinase Chk1 (Homo sapiens). As to conditions: at 10 µM.
Test [5] addresses Serine/threonine-protein kinase Chk2 (Homo sapiens) (UniProt O96017). As to conditions: at 1 µM.
Test [6] shares this target. As to conditions: at 10 µM.
In test [7] the target is Casein kinase I isoform gamma-1 (Homo sapiens) (UniProt Q9HCP0). As to conditions: at 1 µM.
For test [8] the target is unchanged. As to conditions: at 10 µM.
Test [9] deals with Casein kinase I isoform delta (Homo sapiens) (UniProt P48730). To be noted: at 1 µM.
Test [10] has the same target. As to conditions: at 10 µM.
In test [11] the target is Casein kinase II subunit alpha' (Homo sapiens) (UniProt P19784). As to conditions: at 10 µM.
Test [12] concerns the target Dual specificity protein kinase CLK2 (Homo sapiens) (UniProt P49760). As to conditions: at 1 µM.
Test [13] has the same target. As to conditions: at 10 µM.
Test [14] concerns the target Dual specificity protein kinase CLK3 (Homo sapiens) (UniProt P49761). As to conditions: at 1 µM.
Test [15] shares this target. As to conditions: at 10 µM.
In test [16] the target is T3, Casein kinase II (Homo sapiens) (UniProt P67870+P68400+P19784). As to conditions: at 1 µM.
Test [17] has as its target T3, Casein kinase II (Homo sapiens). As to conditions: at 10 µM.
Test [18] addresses Casein kinase II subunit alpha' (Homo sapiens) (UniProt P19784). To be noted: at 1 µM.
For test [19], the target named is Tyrosine-protein kinase CSK (Homo sapiens) (UniProt P41240). To be noted: at 1 µM.
The target is the same in test [20]. To be noted: at 10 µM.

Among the data in ChEMBL document CHEMBL2218924, “A broad activity screen in support of a chemogenomic map for kinase signalling research and drug discovery” (Biochem J, 2013) are residual activity values, retold here.

Dual specificity protein kinase CLK3 (Homo sapiens), sequence (P49761 whole entry, looked up): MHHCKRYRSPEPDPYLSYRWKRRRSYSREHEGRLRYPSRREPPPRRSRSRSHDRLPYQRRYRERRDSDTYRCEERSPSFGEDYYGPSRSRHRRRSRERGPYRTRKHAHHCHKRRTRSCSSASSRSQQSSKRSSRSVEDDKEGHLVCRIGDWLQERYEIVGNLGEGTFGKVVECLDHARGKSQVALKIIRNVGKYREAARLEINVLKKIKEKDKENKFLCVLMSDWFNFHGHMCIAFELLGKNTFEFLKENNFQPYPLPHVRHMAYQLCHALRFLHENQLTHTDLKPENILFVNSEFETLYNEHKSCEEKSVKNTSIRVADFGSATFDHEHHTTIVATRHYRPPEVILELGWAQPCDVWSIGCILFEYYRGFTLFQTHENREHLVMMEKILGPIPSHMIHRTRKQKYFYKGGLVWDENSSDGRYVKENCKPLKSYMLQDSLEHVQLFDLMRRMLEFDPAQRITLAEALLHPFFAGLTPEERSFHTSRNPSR
Casein kinase I isoform delta (Homo sapiens), sequence (P48730 whole entry, looked up, canonical isoform): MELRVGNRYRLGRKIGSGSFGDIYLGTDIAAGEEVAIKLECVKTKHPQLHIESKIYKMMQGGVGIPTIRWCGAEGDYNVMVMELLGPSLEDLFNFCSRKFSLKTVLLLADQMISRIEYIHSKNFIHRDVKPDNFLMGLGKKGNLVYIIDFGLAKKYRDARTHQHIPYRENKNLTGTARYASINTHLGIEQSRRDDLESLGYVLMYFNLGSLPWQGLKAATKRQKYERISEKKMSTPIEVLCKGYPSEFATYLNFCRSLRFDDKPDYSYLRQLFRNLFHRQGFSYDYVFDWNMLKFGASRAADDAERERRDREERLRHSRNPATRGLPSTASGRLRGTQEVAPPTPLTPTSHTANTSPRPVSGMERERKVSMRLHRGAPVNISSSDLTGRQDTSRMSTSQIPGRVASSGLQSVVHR
Casein kinase II subunit alpha' (Homo sapiens), sequence (P19784 whole entry, looked up): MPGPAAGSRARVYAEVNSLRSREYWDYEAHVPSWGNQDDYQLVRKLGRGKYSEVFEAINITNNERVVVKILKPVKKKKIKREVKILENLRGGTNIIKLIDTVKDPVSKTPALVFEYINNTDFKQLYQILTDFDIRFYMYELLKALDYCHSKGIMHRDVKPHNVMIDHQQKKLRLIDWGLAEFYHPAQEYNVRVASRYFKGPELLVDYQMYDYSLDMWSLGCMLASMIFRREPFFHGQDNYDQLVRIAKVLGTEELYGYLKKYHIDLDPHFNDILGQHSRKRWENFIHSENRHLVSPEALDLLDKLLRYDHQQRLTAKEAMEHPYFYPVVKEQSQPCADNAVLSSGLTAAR
T3 sequence (P19784 whole entry, looked up): as above
T3 sequence (P67870 whole entry, looked up): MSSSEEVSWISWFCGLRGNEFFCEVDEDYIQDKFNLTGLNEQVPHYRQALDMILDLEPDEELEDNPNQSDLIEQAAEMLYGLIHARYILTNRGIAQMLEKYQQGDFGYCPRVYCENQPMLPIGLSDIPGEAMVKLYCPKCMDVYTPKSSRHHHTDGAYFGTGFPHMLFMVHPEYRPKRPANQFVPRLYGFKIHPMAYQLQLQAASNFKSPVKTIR
T3 sequence (P68400 whole entry, looked up): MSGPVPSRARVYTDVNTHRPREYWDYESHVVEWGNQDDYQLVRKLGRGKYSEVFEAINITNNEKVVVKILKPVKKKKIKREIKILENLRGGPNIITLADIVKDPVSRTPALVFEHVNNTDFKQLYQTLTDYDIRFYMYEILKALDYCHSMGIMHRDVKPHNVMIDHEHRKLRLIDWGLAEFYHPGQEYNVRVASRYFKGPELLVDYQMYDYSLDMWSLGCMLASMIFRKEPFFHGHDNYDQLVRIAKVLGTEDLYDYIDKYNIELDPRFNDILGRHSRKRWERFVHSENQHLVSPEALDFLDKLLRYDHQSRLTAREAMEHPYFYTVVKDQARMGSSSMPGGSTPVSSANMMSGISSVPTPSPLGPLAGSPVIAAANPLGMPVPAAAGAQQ
Casein kinase I isoform gamma-1 (Homo sapiens), sequence (Q9HCP0 whole entry, looked up, canonical isoform): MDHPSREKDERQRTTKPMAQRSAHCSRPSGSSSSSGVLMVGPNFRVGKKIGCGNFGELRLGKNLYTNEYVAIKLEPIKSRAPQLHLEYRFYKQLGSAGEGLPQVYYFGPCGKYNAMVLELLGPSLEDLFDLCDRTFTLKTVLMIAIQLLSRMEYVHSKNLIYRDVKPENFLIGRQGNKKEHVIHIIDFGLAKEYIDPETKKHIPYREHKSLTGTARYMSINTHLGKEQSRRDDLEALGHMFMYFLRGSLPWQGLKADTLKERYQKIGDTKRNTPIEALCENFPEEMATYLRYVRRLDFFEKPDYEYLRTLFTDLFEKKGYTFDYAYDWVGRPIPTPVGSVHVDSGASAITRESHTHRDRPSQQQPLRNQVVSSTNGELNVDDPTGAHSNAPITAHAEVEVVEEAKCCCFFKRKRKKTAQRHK
Tyrosine-protein kinase CSK (Homo sapiens), sequence (P41240 2-450 limits assumed): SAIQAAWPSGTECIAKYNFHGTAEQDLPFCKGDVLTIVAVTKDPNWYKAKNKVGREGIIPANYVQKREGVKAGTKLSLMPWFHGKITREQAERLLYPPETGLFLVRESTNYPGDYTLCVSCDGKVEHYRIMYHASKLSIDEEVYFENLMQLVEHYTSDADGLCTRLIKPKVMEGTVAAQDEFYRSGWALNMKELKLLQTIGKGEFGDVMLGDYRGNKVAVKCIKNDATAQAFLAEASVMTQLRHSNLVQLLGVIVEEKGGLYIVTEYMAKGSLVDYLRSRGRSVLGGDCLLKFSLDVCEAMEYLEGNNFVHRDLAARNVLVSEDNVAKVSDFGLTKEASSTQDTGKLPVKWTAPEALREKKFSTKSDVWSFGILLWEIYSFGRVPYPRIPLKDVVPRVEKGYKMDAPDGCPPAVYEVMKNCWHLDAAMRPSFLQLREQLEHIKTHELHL
Serine/threonine-protein kinase Chk2 (Homo sapiens), sequence (O96017 whole entry): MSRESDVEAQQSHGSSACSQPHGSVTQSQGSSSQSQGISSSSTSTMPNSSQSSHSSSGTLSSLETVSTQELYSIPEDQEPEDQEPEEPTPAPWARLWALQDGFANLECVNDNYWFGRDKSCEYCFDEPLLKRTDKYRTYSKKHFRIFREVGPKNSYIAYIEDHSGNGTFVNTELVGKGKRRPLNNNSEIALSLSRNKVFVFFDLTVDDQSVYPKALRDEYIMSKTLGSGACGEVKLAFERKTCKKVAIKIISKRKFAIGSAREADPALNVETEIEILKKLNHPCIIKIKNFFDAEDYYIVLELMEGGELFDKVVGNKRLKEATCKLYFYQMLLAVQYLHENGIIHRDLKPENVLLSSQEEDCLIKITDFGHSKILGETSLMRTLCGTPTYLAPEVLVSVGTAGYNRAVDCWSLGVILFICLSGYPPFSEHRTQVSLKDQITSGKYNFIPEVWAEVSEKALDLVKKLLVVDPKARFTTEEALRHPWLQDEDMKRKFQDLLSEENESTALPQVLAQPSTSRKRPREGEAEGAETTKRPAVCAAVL
Dual specificity protein kinase CLK2 (Homo sapiens), sequence (P49760 whole entry, looked up): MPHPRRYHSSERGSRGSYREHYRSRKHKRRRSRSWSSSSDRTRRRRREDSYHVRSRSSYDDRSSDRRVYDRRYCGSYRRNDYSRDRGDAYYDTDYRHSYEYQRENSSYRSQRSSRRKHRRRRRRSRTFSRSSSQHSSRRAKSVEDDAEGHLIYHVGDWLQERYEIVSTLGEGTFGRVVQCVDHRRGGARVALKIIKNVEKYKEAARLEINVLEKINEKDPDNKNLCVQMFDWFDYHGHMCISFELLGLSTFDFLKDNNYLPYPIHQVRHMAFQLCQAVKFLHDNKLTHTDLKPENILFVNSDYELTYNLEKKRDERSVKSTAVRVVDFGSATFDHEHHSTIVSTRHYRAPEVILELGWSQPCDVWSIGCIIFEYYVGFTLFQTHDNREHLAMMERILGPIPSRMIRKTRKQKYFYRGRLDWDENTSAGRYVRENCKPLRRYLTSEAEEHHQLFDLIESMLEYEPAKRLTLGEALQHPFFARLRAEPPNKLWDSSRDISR

A word on the residual activity: it is the signal under treatment as a percentage of the control signal. For the molecule `O=C(c1cc2cc(O)ccc2[nH]1)c1cc2cc(O)ccc2[nH]1`, the residual activity in test [1] is 26%; in test [2], 4%; in test [3] it was 76%; in test [4], 47%; in [5] it was 60%; in test [6], 22%. Besides, the residual activity in test [7] is 50%; in test [8] it was 10%; in [9], 74%; in test [10] it was 37%; in test [11], 72%; in test [12], 32%. Besides, the figures for the residual activity in [13], in test [14] and in test [15] were 5%, 69% and 4%, respectively.
For `CC(C)c1nn(-c2c(Cl)cccc2Cl)c2nc(Cc3ccc(OCCO)cc3)[nH]c(=O)c12`, the residual activity in test [1] came out at 2%; in [2], 0%; in test [3] it was 93%; in [4] it was 95%; in test [5], 91%; in test [6] it was 80%. The residual activity was determined as 74% in [7]; 89% in [8]; 79% in [9]; 53% in [10]; 100% in [16]; 96% in test [17]. Besides, the residual activity in test [18] came out at 108%; in test [11], 94%; in test [12], 38%; in test [13] it was 48%; in test [14], 77%; in test [15], 59%. Further, the results for the residual activity in test [19] and in test [20] were 123% and 106%, respectively.
As for `NCCNc1ncc(C(N)=O)c(Nc2cccc(C(F)(F)F)c2)n1`, the residual activity in test [1] is 73%; in [2], 21%; in test [3], 66%; in test [4], 27%; in [5] it was 15%; in test [6] it was 2%. The residual activity in test [9] was 79%; in test [10], 58%; in test [14], 82%; in test [15], 63%.
For `CN(C)S(=O)(=O)c1ccc2c(c1)/C(=C/c1cc3c([nH]1)CCCC3)C(=O)N2`, the residual activity was found to be 92% in test [1]; 93% in test [2]; 77% in [3]; 73% in test [4]; 35% in [5]; 92% in [9]. Further, the residual activity in test [10] was found to be 71%; in test [16] it was 95%; in test [17] it was 100%; in [11] it was 94%; in [12] it was 69%; in [13], 71%. In addition, the residual activity in test [14] worked out at 39%; in test [15], 28%.
With `Nc1n[nH]c2nc3ccccc3nc12`, the residual activity in [1] turned out to be 59%; in test [2], 36%; in [3], 90%; in test [4], 79%; in test [5], 82%; in [6], 61%. Moreover, the residual activity in test [7] was determined as 79%; in [8], 69%; in test [9] it was 75%; in [10] it was 34%; in test [16], 85%; in test [17] it was 62%. The residual activity in test [12] amounted to 84%; in test [13] it was 52%; in [14], 88%; in [15] it was 71%.
As to `CCN(CC)CCNC(=O)c1c(C)[nH]c(/C=C2\C(=O)Nc3ccc(Cl)cc32)c1C`, the residual activity in test [1] is 48%; in test [2], 13%; in test [3], 24%; in [4] it was 3%; in [5] it was 6%; in [6], 1%. The residual activity stood at 64% in [7]; 14% in [8]; 23% in test [9]; 5% in test [10]; 47% in test [11]; 9% in [12]. Also, the residual activity worked out at 1% in test [13], 77% in test [14] and 4% in test [15].
For the molecule `COc1cc2nccc(Oc3ccc(NC(=O)Nc4cc(C)on4)c(Cl)c3)c2cc1OC`, the residual activity in test [2] amounted to 72%; in test [5], 79%; in test [6] it was 30%; in [13] it was 99%; in [14], 80%; in test [15], 4%. The values for the residual activity in [19] and in test [20] were 72% and 35%, respectively.
For the molecule `N#C/C(=C\c1ccc(O)c(O)c1)C(=O)NCc1ccccc1`, the residual activity in [5] was determined as 89%; in test [6], 73%; in test [9] it was 80%; in test [10] it was 87%; in test [18], 129%; in test [11], 100%. Further, the residual activity in test [13] came out at 80%; in [14], 82%.
As for `CCOC(=O)c1c(C)[nH]c(/C=C2\C(=O)Nc3ccccc32)c1C`, the residual activity amounted to 90% in [3]; 92% in [4]; 45% in test [5]; 34% in test [6]; 88% in test [7]; 81% in [8]. Further, the residual activity stood at 77% in test [9]; 62% in [10]; 77% in test [16]; 118% in test [17]; 131% in test [18]; 89% in test [11]. The residual activity in test [12] came out at 95%; in test [13], 95%; in test [14], 82%; in test [15] it was 73%.
Take `COc1ccc(COc2ccc(Cc3cnc(N)nc3N)cc2OC)cc1`: the residual activity in test [18] was 110%; in test [11], 74%; in test [12], 108%; in [13], 100%; in [15], 3%.
Take `c1ccc(-c2cnc(Nc3ccc(OCCN4CCCC4)cc3)s2)cc1`: the residual activity in [1] is 26%; in test [2] it was 4%; in test [9], 81%; in test [10] it was 54%; in test [18], 127%; in [11], 81%. For the same molecule, the residual activity in [13] is 30%.
`O=C1Nc2ccccc2/C1=C\c1c(Cl)[nH]c2ccccc12`: the residual activity in test [1] was found to be 80%; in [2] it was 34%; in test [5], 75%; in test [6], 41%; in test [9], 85%; in test [10] it was 51%. Moreover, the residual activity amounted to 76% in test [15] and 99% in test [20].
Take `COc1ccc(Cl)cc1NC(=O)Nc1cc(C)nc2ccccc12`: the residual activity in [3] came out at 86%; in test [4] it was 81%; in [5] it was 85%; in test [7], 94%; in test [8], 100%; in test [16], 94%.
On to `O=C1NC(=O)C(c2cn(CCCO)c3ncccc23)=C1c1cnccn1`, for which the residual activity in [1] is 89%; in test [2], 82%; in test [5], 88%; in test [6], 79%; in [7], 93%; in [8], 90%. Besides, the residual activity in [9] is 79%; in [10], 79%; in test [16], 76%; in test [17], 66%; in test [18] it was 57%; in [11], 52%. Further, the residual activity is 52% in test [12]; 36% in test [13]; 74% in test [14]; 78% in [15]; 97% in test [20].
Turning to `N#Cc1c(NC(=O)c2cccc3ccccc23)sc2c1CCCC2`, the residual activity in test [1] amounted to 99%; in [2], 100%; in test [6] it was 76%; in test [9], 83%; in test [10], 77%; in [16], 97%. For the same molecule, the residual activity in test [17] came out at 99%; in [13], 99%; in test [14] it was 77%; in test [15] it was 87%; in test [20] it was 99%.
With `COc1ccc(CNC(=O)Nc2ncc([N+](=O)[O-])s2)cc1`, the residual activity was 5% in test [2]; 77% in test [6]; 102% in test [12]; 105% in [13]; 81% in [19]; 74% in test [20].
For `Fc1ccc(-c2nc3n(c2-c2ccncc2)CCS3)cc1`, the residual activity in test [5] came to 92%; in [6], 88%; in test [7] it was 86%; in [8] it was 28%; in test [9], 3%; in test [10], 1%. In addition, the residual activity was 99% in test [16], 98% in test [17], 97% in test [14] and 86% in test [15].
For `O=S(=O)(c1cccc2cnccc12)N1CCCNCC1`, the residual activity in test [1] is 81%; in test [2], 29%; in [6], 54%; in test [7] it was 124%; in [8] it was 100%; in test [15] it was 81%.
